Screening data from PubChem BioAssay.
Most compounds without a hit are left out; they make up all but 1.7% or so of the library.
Vif inh = HIV Vif inhibition. HEK293T cells, Vif self-association by quenched fluorescence, imaging, 24 h. inhibition, % at 7.49 µM. 340,000 tested, 0.35% active. AID 602346; in the data active = inhibition above about 50%, passing the limit was not always enough; inconclusive = no clear call, values can overlap the other calls; inactive = below about 31%
aDG glyco up = increases alpha dystroglycan glycosylation. Pro5-aDG cells, alpha-DG glycosylation AlphaScreen (IIH6); 0% Pro5, 100% B10-LARGE cell signal. activation, % at 10 µM. 360,000 tested, 0.22% active;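 active = activation of at least 8% versus controls, or a plate z-score of at least 8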;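 note: Pro5 are CHO cells carrying HIG-tagged alpha-DG that lacks glycosylation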
ARNT-TACC3 inh = ARNT/TACC3 interaction disruption; AID 623870; Q9Y6A5; inhibition, % at 9.99 µM; 390,000 tested, 0.66% active; AlphaScreen His-ARNT PAS-B/GST-TACC3 binding, luminescence; TACC3 fragment carries E629A point mutation;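 active = mean inhibition of replicates at least 50% and at least half of replicates each reaching 50%; inconclusive = half or more replicates reach 50% but mean below 50%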;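 note: 0% = complete ARNT plus TACC3 wells and 100% = ARNT alone without TACC3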
N-glyco inh = blocks N-linked glycosylation in D54 reporter cells | D54 ERlucT glycosylation luciferase reporter, 24 h; percent of 100 nM tunicamycin response | 360,000 tested, 0.23% active | AID 588692 | reporter increase, % at 12.5 µM;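 active = mean luciferase reporter signal, scaled so untreated is 0 and the glycosylation-blocking control 100, at or above a set limit in every replicate; inconclusive = mean reaches the limit but not every replicate does; inactive = mean below the limit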;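 note: luciferase carries N-glycosylation sites so blocking glycosylation raises the light; 0% = median of neutral control wells and 100% = median of 100 nM tunicamycin wells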
Cardio protect = myocardial damage modulation in H9c2 cells; H9c2 cardiomyocytes, H2O2 injury protection, ATPLite, 2 h; protection from H2O2 cell death, % at 20 µM; 360,000 tested, 0.63% active; AID 588492;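 active = compounds giving at least 50% protection of heart cells from peroxide-induced death in the single-dose screen, raw or plate-pattern-corrected value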;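 note: 0% = DMSO wells with peroxide and 100% = DMSO wells without peroxide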
* = called active by the depositor.

For C/C=C/c1ccc(OC)c(OC(C)=O)c1 the results were Vif inh 9.2, aDG glyco up 0.3, ARNT-TACC3 inh -4.6, N-glyco inh 0.1 and Cardio protect 0.7.
C[C@H](NC(=O)C[C@@H]1CC[C@@H](NC(=O)c2cccnc2)[C@@H](CO)O1)c1ccccc1 was read as ARNT-TACC3 inh 0.0.
`Cc1sc2nc(SCC(=O)O)[nH]c(=O)c2c1C` gave Vif inh -7.2, aDG glyco up -0.2, ARNT-TACC3 inh -3.5, N-glyco inh 1.8 and Cardio protect 0.5.
`O=C1c2cccc3c([N+](=O)[O-])ccc(c23)C(=O)N1CCc1ccccn1` gave Vif inh 8.7, aDG glyco up -0.1, ARNT-TACC3 inh -2.9, N-glyco inh 20.6 and Cardio protect 2.2.
`C/C(=N\NC(=O)c1cccc(N/N=C(\C)c2ccncc2)c1)c1ccncc1` gave Vif inh 10.2, aDG glyco up 0.0, ARNT-TACC3 inh 6.4, N-glyco inh -1.9 and Cardio protect 68.3*.
C[C@H](CO)N1C[C@H](C)[C@H](CN(C)C(=O)c2ccncc2)Oc2ncc(-c3ccc(C(=O)N(C)C)cc3)cc2C1=O was read as ARNT-TACC3 inh -5.5.
For COc1ccc2sc3cccc(NCCN(C)C)c3c(=O)c2c1 the results were Vif inh 1.6, aDG glyco up 0.2, N-glyco inh 139.7* and Cardio protect 2.6.
Screening C[C@H](CO)N1C[C@H](C)[C@H](CN(C)Cc2ccccc2)Oc2ncc(C#Cc3ccccc3)cc2C1=O returned ARNT-TACC3 inh 0.7.
CCCNC(=O)N1C[C@H](O)COC[C@@H]2O[C@@H](CC(=O)OC)CC[C@H]21 was read as ARNT-TACC3 inh -1.0.
For O=C(Nc1cccc(F)c1)N1C[C@@H]2[C@H](c3ccccc31)[C@@H](CO)N2C(=O)c1ccccc1F the results were ARNT-TACC3 inh 4.3.
Screening C[n+]1c2n(c3ccccc31)N=C(c1ccc(-c3ccccc3)cc1)CS2 returned aDG glyco up -0.2, ARNT-TACC3 inh 7.9, N-glyco inh 7.6 and Cardio protect -23.1.
`S=C(Nc1ccccc1)N1CCn2c(nc3ccccc32)C1` gave Vif inh 58.3*, aDG glyco up 1.1, ARNT-TACC3 inh -9.5, N-glyco inh -1.9 and Cardio protect -2.9.
`C[C@@H]1CCCCO[C@H](CN(C)C(=O)CCCN(C)C)[C@@H](C)CN([C@H](C)CO)C(=O)c2cc(NC(=O)CCC(F)(F)F)ccc2O1` gave ARNT-TACC3 inh -4.2.
For O=C(c1ccc(-c2cc(O)c3ncccc3c2)cc1)N1CCNCC1 the results were Vif inh -0.3, aDG glyco up 0.5, ARNT-TACC3 inh 66.3*, N-glyco inh -5.1 and Cardio protect 27.0.
Screening N#Cc1c(N)n(CCc2ccc(F)cc2)c2nc3ccccc3nc12 returned Vif inh -6.9, aDG glyco up 0.6, N-glyco inh 58.2* and Cardio protect 0.5.
Screening CO[C@H]1CN(C)C(=O)c2cc(NC(=O)C3CC3)ccc2OC[C@H](C)N(Cc2ccncc2)C[C@@H]1C returned ARNT-TACC3 inh -11.0.
`CC(C)C(=O)Nc1ccc(-c2nc3ccccc3c(=O)o2)cc1` gave Vif inh 0.7, aDG glyco up 0.2, ARNT-TACC3 inh 16.2*, N-glyco inh -1.2 and Cardio protect -13.1.
COc1ccc(C(=O)COc2ccccc2C(N)=O)cc1 was read as Vif inh 3.4, aDG glyco up 0.4, ARNT-TACC3 inh -8.1, N-glyco inh -2.4 and Cardio protect 69.2*.
COc1ccc(N(CC(=O)Nc2ccccc2C)S(=O)(=O)c2c(C)[nH]c(=O)[nH]c2=O)cc1 was read as Vif inh -3.0, aDG glyco up -0.1, ARNT-TACC3 inh 2.1, N-glyco inh 0.4 and Cardio protect 14.0.
`COc1ccc(C(=O)N/N=C/c2c(CO)cnc(C)c2O)cc1` gave Vif inh 0.1, aDG glyco up 0.2, ARNT-TACC3 inh 72.1*, N-glyco inh -0.5 and Cardio protect 17.8.
Screening C[C@@H]1CCCCO[C@@H](CN(C)C(=O)Cc2ccccc2)[C@H](C)CN([C@@H](C)CO)C(=O)c2cc(NS(=O)(=O)c3ccc(F)cc3)ccc2O1 returned ARNT-TACC3 inh -4.0.
For CN(CC(=O)Nc1ccccc1Cl)C(=O)CCc1nc2ccccc2c(=O)[nH]1 the results were Vif inh 17.1, aDG glyco up 0.1, ARNT-TACC3 inh 6.5, N-glyco inh -1.6 and Cardio protect 64.0*.
Screening C/C(=N\NC(=O)c1c(Br)c(C)nn1C)c1ccc(NC(=O)c2ccoc2C)cc1 returned Vif inh 0.9, aDG glyco up 0.1, ARNT-TACC3 inh 1.4, N-glyco inh -4.6 and Cardio protect 51.5*.
CN1C(=O)c2cc(NC(=O)Nc3ccccc3Cl)ccc2OC[C@@H]2O[C@H](CC(=O)NCCCN3CCOCC3)CC[C@@H]21 was read as ARNT-TACC3 inh -5.2.
Cc1c(N/N=C(\C#N)C(=O)c2ccccc2)c(=O)n(-c2ccccc2)n1C was read as Vif inh -5.4, aDG glyco up 0.3, ARNT-TACC3 inh 67.0*, N-glyco inh -8.5 and Cardio protect 20.1.
Screening O=S(=O)(c1cccc(F)c1)N1CCN(c2nc(-c3cccnc3)nc3ccccc23)CC1 returned Vif inh 11.1, aDG glyco up -0.7, ARNT-TACC3 inh -5.0, N-glyco inh 0.5 and Cardio protect 59.1*.
Cc1noc(C)c1NC(=O)N[C@@H]1CC[C@@H](CC(=O)Nc2ccccc2)O[C@@H]1CO was read as ARNT-TACC3 inh 4.2.
`O=S(=O)(O)c1cc(Cl)cc(N=Nc2ccc(O)cc2O)c1O` gave Vif inh -6.4, aDG glyco up -0.2, ARNT-TACC3 inh 63.2*, N-glyco inh -3.3 and Cardio protect 2.6.
For O=c1[nH]c(C2CCCN(S(=O)(=O)c3ccccc3)C2)nc2c1nnn2Cc1ccccc1 (configuration not stated) the results were Vif inh -0.6, aDG glyco up -0.4, ARNT-TACC3 inh -1.9, N-glyco inh -3.9 and Cardio protect 3.4.
`COc1ccc(NC(=O)Nc2ccc3c(c2)CC(=O)N([C@@H](C)CO)C[C@@H](C)[C@H](CN(C)Cc2ccccc2)O3)cc1` gave ARNT-TACC3 inh 1.0.
For COc1ccc2c(c1)[C@H]1[C@H](CO2)[C@H](c2ccccc2)[C@]2(C)C(=O)Nc3ccc(C)cc3C(=O)N12 the results were Vif inh -1.0, aDG glyco up -0.1, ARNT-TACC3 inh -3.3, N-glyco inh 57.8* and Cardio protect -1.9.
c1nc(SSc2ncnc3nc[nH]c23)c2[nH]cnc2n1 was read as Vif inh 14.7, aDG glyco up -0.3, ARNT-TACC3 inh 22.4, N-glyco inh 106.1* and Cardio protect -0.1.
`Cc1ccnc(N/C=C(\C#N)c2nc(-c3cccc(Br)c3)cs2)c1` gave Vif inh 91.1*, aDG glyco up 0.2, ARNT-TACC3 inh 4.0, N-glyco inh -1.9 and Cardio protect 9.9.
